# Inconclusive results are not listed. Entries that show only a call come without a potency. A number with no mark means an inactive call. The source made the active and inactive calls. Calls follow the shape of the dose curve; as a rule, active = well fitted inhibition curve with a large enough effect; inconclusive = small, poorly fitted or top-dose-only effect; inactive = flat fitted curve, though single readings scatter.
# Target: Aldehyde dehydrogenase, mitochondrial (Homo sapiens) (UniProt P05091)
# Test: qHTS for Inhibitors of the Aldehyde Dehydrogenase Family (ALDH2) Primary screen (AID 2061308); also: nearly all actives have a fitted effect of over 55% in size
# Conditions: ALDH2 enzyme inhibition qHTS, 1536-well; series mostly up to 56 µM
Compound,Potency,"activity change, negative = inhibition"
COc1cc(O)ccc1OCCNCC(O)COc1cccc2[nH]c3ccccc3c12 (stereo not given),inactive,
N#CN1CCC(NS(=O)(=O)c2ccc(C(F)(F)F)cc2)CC1,inactive,
CN(C)c1cccc(-c2cnc(N3CCC(C(N)=O)CC3)nc2)c1,inactive,
CN(C)c1cnc2c(O)ccc(C(=O)O)c2c1,inactive,
Cc1ccc(NS(=O)(=O)c2cc3c(cc2N2CCC2)NC(=O)CC3)cc1C,inactive,
Cc1ccc(CNc2ccc(N3CCNCC3)cc2)cc1,inactive,
Oc1ccc(CNc2cc(Cl)ccn2)c2cccnc12,inactive,
O=C1Nc2ccccc2/C1=C\c1ccc([N+](=O)[O-])cc1,inactive,
O=C1Nc2ccc(C(=O)c3ccco3)cc2/C1=C/c1cc(Cl)c(O)c(Cl)c1,inactive,
C/C=C/c1ccc2oc(-c3ccc(O)c(OC)c3)c(C)c2c1,inactive,
Cc1noc(C)c1S(=O)(=O)Nc1cnccc1C(=O)Nc1nc(-c2ccccc2)cs1,inactive,
CC(C)(C)OC(=O)N[C@@H](Cc1ccc(O[S+](=O)([O-])c2cccnc2)cc1)C(=O)N1CCN(c2ccccc2)CC1,inactive,
O=C(C(NS(=O)(=O)c1ccc2[nH]c(=O)ccc2c1)c1cccc(C(F)(F)F)c1)N(Cc1ccco1)Cc1cccs1 (stereo not given),inactive,
Cc1ccnc(NC(=S)N[C@@H]2CCN(c3cccc(C(F)(F)F)c3)C2)c1,inactive,
CNS(=O)(=O)c1ccc(Cc2c(-c3cccc(-c4ccccc4)c3)[nH]n(-c3nc(C(=O)O)cs3)c2=O)cc1,inactive,
O=C(O)c1ccc(O)c2ncc(NC3CCNC3)cc12 (stereo not given),inactive,
O=[S+]([O-])(Nc1nccs1)c1ccc(NCc2cc(F)cc(Cl)c2O)cc1,inactive,
CCN(CC)C(=O)CC(c1ccc2c(c1)OCO2)c1c(O)cc(OC)cc1OC (stereo not given),inactive,
CC(=O)Nc1sc2c(c1-c1ccc(N3CCN(C(C)=O)CC3)nc1)CCNC2,inactive,
CC(=O)N1CCN(c2ccc(NCc3cccc(C)c3)cc2)CC1,inactive,

Compound,Potency,"activity change, negative = inhibition"
N[C@@H]1CCN(c2cnc3c(O)ccc(C(=O)O)c3c2)C1,inactive,
Cc1ccc(S(=O)(=O)Nc2cccc3ccc[n+](C)c23)cc1,inactive,
CCC(=O)NC(c1ccco1)c1cc(Br)c2cccnc2c1O (stereo not given),inactive,
Cc1ccc(NC(=O)CN2C(=O)N/C(=C\c3ccco3)C2=O)cc1,inactive,
C=CCNc1nnc(-c2cccc3ccccc23)o1,inactive,
NNc1ccc(NC(=O)c2cccs2)cn1,inactive,
CC(C)(C)OC(=O)N1CCN(c2ccc(NCc3occc3-c3ccc(C#N)cc3)cc2)CC1,inactive,
c1c[nH]c(C2CCN(c3ncc(-c4ccc5c(c4)OCCCO5)s3)CC2)n1,inactive,
Cc1ccc2nc3sc(C(=O)N4CCOCC4)cc3cc2c1,inactive,
CC(=O)N1CCN(c2ccc(NCc3ccccc3)cc2)CC1,inactive,
CNc1ncc(-c2cccc3ccccc23)o1,inactive,
Cc1occc1-c1ccc2ncnc(NCc3ncc[nH]3)c2c1,inactive,
COc1ccc(-c2ccc(=O)n(CC(=O)NCCc3ccccc3)n2)cc1,inactive,
COc1ccc(CNc2ccc(S(=O)(=O)Nc3nccs3)cc2)cc1O,inactive,
Oc1cc(NCc2ccc(F)cc2)cc2cccnc12,inactive,
Nc1cccc(CNc2ccc(S(=O)(=O)Nc3nccs3)cc2)c1O,,2.56% [at 11.2 µM]
COc1ccc(Nc2cc(O)c3ncccc3c2)cc1,inactive,
CN1CCN(c2ccc(NC(=O)c3cccs3)cn2)CC1,inactive,
O=C1CCCC2=C1C1(CCC1)N=C(Nc1nc3ccccc3o1)N2,inactive,
Oc1cccc2cc(NCc3ccccc3F)cnc12,inactive,

# From PubChem BioAssay (NCATS)
